Bioassay records from PubChem BioAssay.
An excerpt weighted towards active compounds, which were near 4.2% of everything screened.
MITF act – activators of MITF-driven TRPM1 promoter reporter, primary screen, cell-based, SK-MEL-5, luciferase, single point; SK-MEL-5 TRPM1-promoter luciferase, 24 h; % of positive control, neutral wells = 0; activation, % at 12.5 µM; 0.75% of 300,000 active;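 active = mean activation of at least 80% with every replicate also reaching 80%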;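 also: 0% = neutral control wells and 100% = parthenolide positive control wells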
Wnt act – Wnt/beta-catenin pathway activators, primary screen, cell-based, plate reader, single point; Wnt/beta-catenin reporter cell assay, activator; activation, % at 9.35 µM; 1.2% of 300,000 active; in the data active = activation above about 30%, passing the limit was not always enough;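 also: 0% = neutral control wells and 100% = positive control wells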
FXN GAA850 act – FXN promoter activators, primary screen, cell-based, luciferase luminescence, HEK293 lucGAA850 | 0.56% of 360,000 active | AID 540364, 2011 | activation, % at 6 µM | HEK293 lucGAA850 FXN promoter luciferase reporter, 24 h; percent of 10 µM SAHA response;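 active = activation above the average of all compounds screened plus 3 SD, cutoff fixed separately per campaign, cut at about 7.5% in these data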;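 also: 0% = DMSO wells and 100% = 10 µM SAHA wells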
esBAF inh – Bmi1 luciferase reporter increase in mESCs, primary screen, esBAF inhibitor project, mouse ES cells, Bmi1 luciferase knock-in, single point; 24 h; 100% = twice the neutral-well signal; reporter increase, % at 12.5 µM; 2% of 350,000 active; AID 602393, 2012; in the data active = activation above about 40%;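 also: 0% = median of the plate's neutral control wells and 100% = double that signal; a rise in the Bmi1 reporter signal indicates esBAF inhibition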
AHR act – AHR activators, primary screen, cell-based, luminescence, luciferase reporter, human; Aryl hydrocarbon receptor (Homo sapiens), P35869; activation, % at 5 µM; AID 2796, 2010; AHR-responsive luciferase reporter cells; 2.5% of 320,000 active; in the data active = activation above about 47%;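 also: 0% = vehicle wells and 100% = reference agonist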
Target sequence (P35869 whole entry, looked up): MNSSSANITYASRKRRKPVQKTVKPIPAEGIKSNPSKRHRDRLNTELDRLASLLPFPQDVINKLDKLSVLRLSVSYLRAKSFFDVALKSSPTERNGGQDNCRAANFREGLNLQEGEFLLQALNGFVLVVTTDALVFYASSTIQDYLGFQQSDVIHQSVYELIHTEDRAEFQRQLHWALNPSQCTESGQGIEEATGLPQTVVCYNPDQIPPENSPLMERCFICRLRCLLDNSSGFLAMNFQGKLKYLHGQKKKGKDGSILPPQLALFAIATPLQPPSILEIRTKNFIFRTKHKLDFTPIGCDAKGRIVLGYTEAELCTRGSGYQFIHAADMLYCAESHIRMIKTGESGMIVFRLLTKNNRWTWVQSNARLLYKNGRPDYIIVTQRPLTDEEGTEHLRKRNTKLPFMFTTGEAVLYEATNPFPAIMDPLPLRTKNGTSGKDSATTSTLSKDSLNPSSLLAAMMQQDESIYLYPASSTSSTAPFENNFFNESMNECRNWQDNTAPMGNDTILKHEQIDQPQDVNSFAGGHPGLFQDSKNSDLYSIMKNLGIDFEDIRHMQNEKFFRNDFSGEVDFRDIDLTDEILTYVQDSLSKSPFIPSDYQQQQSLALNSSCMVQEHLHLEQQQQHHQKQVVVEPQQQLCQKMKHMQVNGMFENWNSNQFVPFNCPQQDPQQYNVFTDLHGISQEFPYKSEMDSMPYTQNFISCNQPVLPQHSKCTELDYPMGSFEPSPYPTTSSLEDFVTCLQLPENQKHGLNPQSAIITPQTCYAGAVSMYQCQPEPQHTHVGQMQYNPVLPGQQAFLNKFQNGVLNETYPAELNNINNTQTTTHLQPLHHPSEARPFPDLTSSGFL
The depositor's hits bear a star; x = no result shown.

SMILES | MITF act | Wnt act | FXN GAA850 act | esBAF inh | AHR act
c1cc2c(cc1-c1ccc3c(c1)OCO3)CNCc1cnnn1-2 | x | -1.3 | x | 50.6* | x
C=CCn1c(=O)c(C=Nc2cccc([N+](=O)[O-])c2)c(O)n(CCCC)c1=O | -1.9 | -0.4 | 2.6 | -4.0 | -0.6
CN1CC(Br)C(=O)NC1=O (stereo unspecified) | -13.5 | 0.3 | -2.4 | 3.1 | x
CC[C@@H]1c2ccccc2[C@@H]2CC[C@H]1N2c1ccccc1 | x | -3.6 | x | x | x
COc1ccc(C(C)=O)cc1CC(C(=O)c1ccccc1)N(C)C (stereo unspecified) | 27.9 | 8.6 | 3.5 | 41.3* | 9.8
COC(=O)[C@@H]1[C@@H](CO)[C@@H]2Cn3c(ccc(C4=CCCC4)c3=O)[C@H]1N2C(=O)CC1CC1 | x | x | x | -3.0 | x
C/C(=N\Nc1cccc2ccccc12)c1c(O)n(Cc2ccccc2)c(=O)[nH]c1=O | -0.6 | 1.2 | 0.3 | x | 50.6*
Nc1c(C(=O)NCc2ccco2)c2nc3ccccc3nc2n1Cc1ccccc1 | -15.9 | 6.6 | 1.6 | x | 4.1
NCC(=O)c1ccccc1 | 53.6 | 15.2 | 0.8 | 67.2* | x
COc1ccc(-c2ccc([C@H]3[C@@H](CO)N4CCCCN(C(=O)Cc5ccncc5)C[C@H]34)cc2)cc1 | x | x | x | 0.0 | x
NC(N)=N/N=C/c1cn(-c2ccccc2)nc1-c1cccs1 | -43.5 | -0.1 | 2.1 | x | 49.5*
O=C(O)[C@H]1[C@H](CO)[C@H]2Cn3c(ccc(-c4cncnc4)c3=O)[C@@H]1N2C(=O)NC1CCCC1 | x | x | x | 4.8 | x
O=C(CN1CC=C(c2ccccc2)CC1)Nc1cc(Cl)ccc1Cl | -10.9 | -0.6 | 1.9 | x | 0.8
Cc1ccc2nc(N3CCC(C(=O)N4CCC5(CC4)OCCO5)CC3)sc2c1 | 9.3 | x | 3.9 | 33.6 | 1.1
CC(NC1=NCCS1)c1ccccc1 (stereo unspecified) | 2.5 | 48.5* | 0.7 | x | 1.5
CCOC(=O)c1c(N)n(Cc2ccco2)c2nc3ccccc3nc12 | x | -2.2 | -0.9 | -2.2 | 75.3*
CCCNC(=O)[C@H]1[C@H](CO)[C@H]2Cn3c(cccc3=O)[C@H]2N1C | x | x | x | -0.8 | x
CCN(CC)c1ccc(/C=C2\C(=O)NC(=S)N(C)C2=O)o1 | x | 37.3* | 6.2 | 5.8 | 5.0
Cc1nc2c(-c3ccccc3)c(C)nn2c(C)c1CCC(=O)N1CCC2(CC1)OCCO2 | x | -3.1 | 2.1 | -2.8 | 0.6
N#Cc1cccc(-c2ccc([C@@H]3[C@@H](CO)N4CCCCN(C(=O)Cc5cccnc5)C[C@H]34)cc2)c1 | x | x | x | 0.0 | x
Fc1cccc(-c2ccc3c(c2)CNCc2cnnn2-3)c1 | x | 0.7 | x | 42.7* | x
COc1ccc(-c2nc3ccccc3c(=O)o2)cc1 | 19.0 | 7.0 | 0.6 | 49.8* | 12.2
CP(=O)(Nc1ccc(Cl)cc1)c1nc2c(s1)CCCC2 (stereo unspecified) | 1.3 | 14.8 | -2.2 | x | 69.6*
CC1(C)CN=C(Nc2nc3ccccc3s2)S1 | 73.1 | x | 1.1 | 50.4* | 25.4
CC(C)CC#Cc1ccc([C@@H]2[C@H](CO)N3CCCCN(C(=O)Cc4ccccn4)C[C@@H]23)cc1 | x | x | x | -7.5 | x
O=C(Cc1ccccc1)N1C[C@H]2[C@@H](c3ccccc31)[C@@H](CO)N2Cc1ccccc1 | x | x | x | 0.3 | x
COc1ccc(-c2cc(=Nc3ccccc3)c3cc(C)ccc3o2)cc1 | 46.2 | -6.2 | 5.3 | x | -9.9
CCN1[C@@H]2Cn3c(ccc(-c4cccc(OC)c4)c3=O)[C@H]1[C@@H](C(=O)OC)[C@@H]2CO | x | x | x | 3.6 | x
CCC(=NCCCn1ccnc1)c1c(O)n(-c2ccccc2)c(=O)[nH]c1=O | -5.2 | 1.3 | 0.1 | x | 2.2
Cc1nn(Cc2ccccc2Cl)c(C)c1C(=O)OCC(=O)N1CC(C)OC(C)C1 (stereo unspecified) | 5.4 | x | 0.3 | x | 52.1*
